Test results published in PubChem BioAssay (Tox21).
Inconclusive results are not listed. A call without a number means that no potency is given here. The source made the active and inactive calls. Calls come from the whole dose curve.

The molecules below were run against Acetylcholinesterase (Homo sapiens) (UniProt P22303) (assay: Acetylcholinesterase (AChE) small molecule antagonists: colormetric cell-based qHTS assay (AID 1347395; note: nearly all actives have a fitted effect of over 30% in size; note: potency is the fitted concentration of half-maximal effect)). Settings: SH-SY5Y cells AChE activity, colorimetric (Ellman); series mostly up to 115 µM.
Acetylcholinesterase (Homo sapiens), sequence (P22303 whole entry, looked up): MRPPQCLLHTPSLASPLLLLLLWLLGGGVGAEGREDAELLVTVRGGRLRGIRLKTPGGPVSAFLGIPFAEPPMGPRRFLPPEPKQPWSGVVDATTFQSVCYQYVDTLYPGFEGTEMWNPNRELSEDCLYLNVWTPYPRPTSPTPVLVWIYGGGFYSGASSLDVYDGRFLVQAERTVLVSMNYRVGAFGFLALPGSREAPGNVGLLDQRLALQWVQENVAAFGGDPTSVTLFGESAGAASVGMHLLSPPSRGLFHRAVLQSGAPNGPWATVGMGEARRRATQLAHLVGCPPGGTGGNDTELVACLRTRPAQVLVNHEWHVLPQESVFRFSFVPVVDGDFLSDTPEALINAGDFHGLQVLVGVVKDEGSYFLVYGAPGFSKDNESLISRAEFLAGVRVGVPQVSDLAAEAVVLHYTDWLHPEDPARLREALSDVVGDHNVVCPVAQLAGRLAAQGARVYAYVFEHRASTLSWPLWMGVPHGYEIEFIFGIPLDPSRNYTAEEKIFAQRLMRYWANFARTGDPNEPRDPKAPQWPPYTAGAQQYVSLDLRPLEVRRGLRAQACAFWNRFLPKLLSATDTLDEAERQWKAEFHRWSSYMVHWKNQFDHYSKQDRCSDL
Outline: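 AChE inhibition read colorimetrically via DTNB–thiocholine in SH-SY5Y cells. Compound 30 min, substrate 90 min, both 37 C.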

Row | SMILES | Potency | outcome
1 | CC(C)(C)c1cc(CO)cc(C(C)(C)C)c1O | inactive | 
2 | COc1ccc2cc(C=O)ccc2c1 | inactive | 
3 | CCN(CCCCOC(=O)c1ccc(OC)c(OC)c1)C(C)Cc1ccc(OC)cc1 (stereo not drawn) | 17.4 µM (active) | 
4 | COc1ccc(C(=O)Nc2ccccc2)cc1[N+](=O)[O-] | 35.9 µM (active) | 
5 | CCCCCCCCCCCCN(CCO)CCO | inactive | 
6 | Nc1ccc(N=Nc2ccccc2)c(N)c1 | inactive | 
7 | CO/N=C(\C(=O)N[C@@H]1C(=O)N2C(C(=O)O)=C(CSc3nc(=O)c(O)nn3C)CS[C@H]12)c1csc(N)n1 | inactive | 
8 | O=C1NC(=O)c2cccc3cccc1c23 | 39.9 µM (active) | 
9 | CC1CC(=O)NN=C1c1ccc(NCC(C)(C)NCC(O)COc2cc(Cl)ccc2C#N)cc1 (stereo not drawn) | 24.5 µM (active) | 
10 | CCN(CC)CCOC(=O)C(Cc1cccc2ccccc12)CC1CCCO1 (stereo not drawn) | inactive | 
11 | CC(N=C(NC#N)Nc1ccncc1)C(C)(C)C (stereo not drawn) | inactive | 
12 | Cc1ncc([C@@H](CCCCCCc2ccc3c(n2)NCCC3)CC(=O)O)cn1 | 56.4 µM (active) | 
13 | O=C(CCBr)N1CCN(C(=O)CCBr)CC1 | inactive | 
14 | c1ccc([C@H]2CN3CCSC3=N2)cc1 |  | inactive
15 | CC(C)COCC(CN(Cc1ccccc1)c1ccccc1)N1CCCC1 (stereo not drawn) | inactive | 
16 | ON=C1CCCC1 | inactive | 
17 | CC(=O)N[C@@H](CCC(=O)O)C(=O)O | inactive | 
18 | N[C@@H]1CONC1=O | inactive | 
19 | Cc1nccn1-c1ccc(Sc2cccc(C3(C(N)=O)CCOCC3)c2)cc1 |  | inactive
20 | Nc1ccn(C2CO[C@H](CO)O2)c(=O)n1 (stereo partly drawn) | inactive | 

Row | SMILES | Potency | outcome
21 | CSc1ccc(C(=O)c2[nH]c(=O)[nH]c2C)cc1 | inactive | 
22 | Cc1ccccc1C(=O)O | inactive | 
23 | CC1=C(C)C(=O)C(CCCCC#CCCCC#CCO)=C(C)C1=O | inactive | 
24 | CN(C)CCCSc1ccccc1NC(=O)/C=C/c1ccccc1 | inactive | 
25 | Cc1ccc(N)cc1S(=O)(=O)O | inactive | 
26 | Cc1cccc(C)c1NC(=O)CN(CC(=O)O)CC(=O)O | inactive | 
27 | Cc1c(I)c(=O)n(-c2ccccc2)n1C | inactive | 
28 | O=C(CCN1CCC(c2ccccc2)C1)c1ccc2c(c1)OCCO2 (stereo not drawn) | 30.9 µM (active) | 
29 | CC(C)(C)c1csc(-c2cc3cc(OCc4ccccc4CC(=O)O)ccc3o2)n1 | inactive | 
30 | CCCCCCCCCCCCCCN(CCO)CCO | inactive | 
31 | OCCCO | inactive | 
32 | CCOC(=O)COC(=O)c1cc(Oc2ccc(C(F)(F)F)cc2Cl)ccc1[N+](=O)[O-] | inactive | 
33 | COc1ccccc1OCCNCC(O)COc1cccc2[nH]c3ccccc3c12 (stereo not drawn) | inactive | 
34 | Cc1ccc2ccc3cccc4ccc1c2c34 | inactive | 
35 | CCOC(=O)c1ccc(C#Cc2ccc3c(c2)C(C)(C)CCS3)nc1 | inactive | 
36 | O=C1C=CC(=O)N1c1ccc(Cc2ccc(N3C(=O)C=CC3=O)cc2)cc1 | inactive | 
37 | OCCN1CCN(CCCN2c3ccccc3Sc3ccc(Cl)cc32)CC1 | inactive | 
38 | Cc1nc(N)nc(N)c1-c1ccc(Cl)c(Cl)c1 | inactive | 
39 | CN(C)[C@@H](CCOc1cccc2ccccc12)c1ccccc1 | inactive | 

The molecules below were run against Acetylcholinesterase (Homo sapiens) (UniProt P22303) (assay: Acetylcholinesterase (AChE) small molecule antagonists: enzyme-based qHTS assay (AID 1347397; note: nearly all actives have a fitted effect of over 55% in size)). Settings: Potency: AChE enzyme activity inhibition; outcome: AChE enzyme activity inhibition; series mostly up to 115 µM.
Outline: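 Absorbance-based detection of thiocholine with DTNB served as the read-out. Recombinant human AChE was exposed to compound for 30 min at RT before a 10 min RT incubation with acetylthiocholine.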

Row | SMILES | Potency | outcome
40 | CC(C)(C)c1cc(CO)cc(C(C)(C)C)c1O | inactive | 
41 | COc1ccc2cc(C=O)ccc2c1 | inactive | 
42 | CCN(CCCCOC(=O)c1ccc(OC)c(OC)c1)C(C)Cc1ccc(OC)cc1 (stereo not drawn) | inactive | 
43 | COc1ccc(C(=O)Nc2ccccc2)cc1[N+](=O)[O-] | inactive | 
44 | CCCCCCCCCCCCN(CCO)CCO | inactive | 
45 | Nc1ccc(N=Nc2ccccc2)c(N)c1 | inactive | 
46 | CO/N=C(\C(=O)N[C@@H]1C(=O)N2C(C(=O)O)=C(CSc3nc(=O)c(O)nn3C)CS[C@H]12)c1csc(N)n1 | inactive | 
47 | O=C1NC(=O)c2cccc3cccc1c23 | inactive | 
48 | CC1CC(=O)NN=C1c1ccc(NCC(C)(C)NCC(O)COc2cc(Cl)ccc2C#N)cc1 (stereo not drawn) | inactive | 
49 | CCN(CC)CCOC(=O)C(Cc1cccc2ccccc12)CC1CCCO1 (stereo not drawn) | inactive | 
50 | CC(N=C(NC#N)Nc1ccncc1)C(C)(C)C (stereo not drawn) | inactive | 
51 | Cc1ncc([C@@H](CCCCCCc2ccc3c(n2)NCCC3)CC(=O)O)cn1 | inactive | 
52 | O=C(CCBr)N1CCN(C(=O)CCBr)CC1 | inactive | 
53 | c1ccc([C@H]2CN3CCSC3=N2)cc1 |  | inactive
54 | CC(C)COCC(CN(Cc1ccccc1)c1ccccc1)N1CCCC1 (stereo not drawn) | inactive | 
55 | ON=C1CCCC1 | inactive | 
56 | CC(=O)N[C@@H](CCC(=O)O)C(=O)O | inactive | 
57 | N[C@@H]1CONC1=O | inactive | 
58 | Cc1nccn1-c1ccc(Sc2cccc(C3(C(N)=O)CCOCC3)c2)cc1 |  | inactive
59 | Nc1ccn(C2CO[C@H](CO)O2)c(=O)n1 (stereo partly drawn) | inactive | 

Row | SMILES | Potency | outcome
60 | CSc1ccc(C(=O)c2[nH]c(=O)[nH]c2C)cc1 | inactive | 
61 | Cc1ccccc1C(=O)O | inactive | 
62 | CC1=C(C)C(=O)C(CCCCC#CCCCC#CCO)=C(C)C1=O | inactive | 
63 | CN(C)CCCSc1ccccc1NC(=O)/C=C/c1ccccc1 | inactive | 
64 | Cc1ccc(N)cc1S(=O)(=O)O | inactive | 
65 | Cc1cccc(C)c1NC(=O)CN(CC(=O)O)CC(=O)O | inactive | 
66 | Cc1c(I)c(=O)n(-c2ccccc2)n1C | inactive | 
67 | O=C(CCN1CCC(c2ccccc2)C1)c1ccc2c(c1)OCCO2 (stereo not drawn) | inactive | 
68 | CC(C)(C)c1csc(-c2cc3cc(OCc4ccccc4CC(=O)O)ccc3o2)n1 | inactive | 
69 | CCCCCCCCCCCCCCN(CCO)CCO | inactive | 
70 | OCCCO | inactive | 
71 | CCOC(=O)COC(=O)c1cc(Oc2ccc(C(F)(F)F)cc2Cl)ccc1[N+](=O)[O-] | inactive | 
72 | COc1ccccc1OCCNCC(O)COc1cccc2[nH]c3ccccc3c12 (stereo not drawn) | inactive | 
73 | Cc1ccc2ccc3cccc4ccc1c2c34 | inactive | 
74 | CCOC(=O)c1ccc(C#Cc2ccc3c(c2)C(C)(C)CCS3)nc1 | inactive | 
75 | O=C1C=CC(=O)N1c1ccc(Cc2ccc(N3C(=O)C=CC3=O)cc2)cc1 | inactive | 
76 | OCCN1CCN(CCCN2c3ccccc3Sc3ccc(Cl)cc32)CC1 | inactive | 
77 | Cc1nc(N)nc(N)c1-c1ccc(Cl)c(Cl)c1 | inactive | 
78 | CN(C)[C@@H](CCOc1cccc2ccccc12)c1ccccc1 | inactive | 
